# Measurements from PubChem BioAssay (NCI).
# Where “and” joins values, the source holds several entries; their conditions need not be identical. Equal entries are not always repeated. This is part of a sample that, as a whole, favours compounds with a hit. Of some 83,000 tested, about 20% had one in any assay.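 Assay: single dose, 48 h. Readout: percent growth (0 = no net growth; negative = cell death). Active: <10.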 Values without a mark were called inactive. Calls of active or inactive are those of the source.
# System: MDA-MB-468 breast
# Assay: NCI-60 one-dose screen, 48 h (100 = growth as untreated, 0 = no growth, -100 = all killed)
# Details: 10 µM unless noted
row,SMILES,growth
1,O=c1cc(-c2ccccc2)oc2c(O)c(O)ccc12,79.5%
2,NC(=O)c1ccc2c(c1)OCO2,88.9%
3,CCOC(=O)n1cc(-c2nonc2-c2cn(C(=O)OCC)c3ccc(Br)cc23)c2ccccc21,85.9%
4,COc1ccc(OC)c(/C=C2\Oc3cc(OCCN4CCCC4)ccc3C2=O)c1,98.9%
5,OC(c1cc(-c2ccc(C(F)(F)F)cc2)nc(-c2ccc(C(F)(F)F)cc2)c1)C1CCCCN1 (stereo not given),-85.1% (active)
6,CCc1c(C)[nH]c(=O)c(C(N)=O)c1C#N,105%
7,C=C[C@@H]1C[C@@H]2Cc3ccccc3N1O2,97.8%
8,O=C(Nc1ccc(-n2cc(-c3ccncc3)c(-c3ccc(Cl)c(O)c3)n2)cc1)c1ccc(Cl)c(Cl)c1,54.2%
9,CC(=O)OC[C@@]12Oc3c(cccc3-c3ccc(O)c4c3O[C@]3(COC(C)=O)C(=C4O)C(=O)C[C@H](C)[C@@H]3OC(C)=O)C(O)=C1C(=O)C[C@H](C)[C@@H]2OC(C)=O,-30.2% (active)
10,COc1cc2cc3c(nc2cc1OC)CCN3Cc1ccc(NC(=O)Nc2ccc(F)cc2F)cc1,45.6%
11,Nc1ncnc2[nH]ncc12,-20.3% (active)
12,O=C(COc1ccc(-c2nc3ccccc3[nH]2)cc1)N=Nc1c(O)[nH]c2ccc(Cl)cc12,89.7%
13,CCOC(=O)C1=C(N)Oc2c(sc3c(C)cccc23)C1c1ccc(F)cc1 (stereo not given),6.58% (active)
14,N#Cc1cccc(C2C3=C(COC3=O)N(CCO)c3cc4c(cc32)OCO4)c1 (stereo not given),21%
15,COc1ccc(Cl)cc1NC(=O)C(Br)C(Br)C(=O)O (stereo not given),-79% (active)
16,CCCC/C(CC)=N\NS(=O)(=O)c1ccc([N+](=O)[O-])cc1,109%
17,NC(=O)c1cc(Cl)ccc1NC(=O)c1ccccc1-c1ccccc1,25.4%
18,CC1Cc2c(Cl)ncnc2N(C)c2ccc(O)cc21 (stereo not given),-6.93% (active)
19,Cc1cc(=O)n(C(=O)Nc2ccccc2Cl)c2cc(O)ccc12,104%
20,CCN(CC)CCCC(Nc1c2ccc(Cl)cc2nc2ccc(OC)cc12)c1ccc(Cl)cc1 (stereo not given),-78.5% (active)
21,O=C1CC2C=CCN2C=C1NC(=O)c1ccccc1 (stereo not given),98.9%
22,Clc1nc2ccc(Br)cc2cc1-c1nc2ccccc2[nH]1,76.3%

row,SMILES,growth
1,COc1cc2nccc(Oc3ccc(NC(=O)C4(C(=O)Nc5ccc(F)cc5)CC4)cc3)c2cc1Oc1ccc(N)cn1,31.7%
2,CC1CCCC(=O)O1 (stereo not given),97.4% and 97.3%
3,ClC1=NC(Cl)C(Cl)=N/C1=N\c1ncn[nH]1 (stereo not given),-61.6% (active)
4,C=CCC(OC(C)=O)c1ccc(OC)c(OC)c1 (stereo not given),125%
5,CC/C=C\C[C@H](F)C/C=C1/C(=O)C=C[C@@H]1C/C=C\CCCC(=O)OC,17.9%
6,CCN(Cc1ccc(Cl)c(Cl)c1)c1ccc2nc(N)nc(N)c2c1C,-84.2% (active)
7,CCCCN1CCN(c2ccc3nc(-c4ccc5nc(-c6ccc(OCC)c(OCC)c6)[nH]c5c4)[nH]c3c2)CC1,-77.8% (active)
8,COc1ccc(/C(C)=C(/c2ccc(OCCCN(C)C)cc2)c2ccc(OC(=O)Cc3ccccc3)cc2)cc1,87.2%
9,CCCCOC(=O)OCc1cc(=O)c(O)co1,97.5%
10,CN1CCN(CCNC(=O)c2cccc(CN3c4cccc5c4C(=Cc4cccnc43)N(C)C5=O)c2)CC1,24.4%
11,COC(=O)/C(CCC=C(C)C)=C1\[C@@H](OC(C)=O)C[C@@]2(C)[C@H]1CC(=O)[C@H]1[C@@]3(C)CCC(N4CCCC4)[C@@H](C)[C@@H]3CC[C@@]12C (stereo not given in full),99.7%
12,O=C1c2ccccc2C(=O)c2c(NCCN=Cc3c(O)ccc4ccccc34)cccc21,84.5%
13,Cn1cc(-c2nonc2-c2cn(C)c3ccc(F)cc23)c2cc(F)ccc21,60.1%
14,CN1C(=O)/C(=C/c2ccc(C(=O)Nc3ncc(Cc4cccc(Cl)c4)s3)cc2)SC1=S,37.7%
15,CN1CCCN(CCNc2nccc(-c3c(-c4cccc(O)c4)nc4sccn34)n2)S1(=O)=O,68.9%
16,CCSC1=NC2C(N(CC)C(=O)N2CC)N1/N=C/C=C/c1ccccc1[N+](=O)[O-] (stereo not given),-0.585% (active)
17,CCC1=Cc2c(OC)cccc2OC12C=Cc1c(OC)cccc1O2 (stereo not given),54%
18,COC(=O)c1ccc(NC(=O)CSc2nc(-c3ccc(F)cc3)nc3ccccc23)cc1,80.1%
19,Cc1cc(N2CCN(c3ccnc4cc(Cl)ccc34)CC2)nc(NC2CCCCC2)n1,-5.23% (active)
20,COC(=O)c1cc(-c2cc(OC)c(OC)c(OC)c2)[nH]c1N/N=C/c1c(Cl)cccc1Cl,-9.15% (active)
21,CCOC(=O)c1sc2ncnc(Nc3ccc(NC(=O)Nc4ccc(Cl)cc4)cc3)c2c1C,68.9%
22,CCN(CC)CCN1C(=O)c2cccc3c(/C=C/CN4C(=O)c5cccc6cccc(c56)C4=O)ccc(c23)C1=O,99.2%

row,SMILES,growth
1,O=C(/C=C/c1ccc(B(O)O)cc1)/C=C/c1ccc(B(O)O)cc1,1.24% (active)
2,N#C/C(=C\c1ccc(Br)cc1)n1nnc2cc(Cl)c(Cl)cc21,-5.24% (active)
3,Cc1ccc2oc3nc(C)c(C(=O)NCc4ccccc4)cc3c(=O)c2c1,96.7%
4,NS(=O)(=O)c1cccc(Nc2nc(SCC(=O)c3ccc(Cl)cc3)nc3ccccc23)c1,80.1%
5,NCCOCCOc1ccccc1,118%
6,N#Cc1c(-c2ccccc2)c(C#N)c2c(C#N)c(N)nn2c1N,25.9%
7,COC(=O)[C@]1(C)CCC[C@]2(C)[C@H]3C[C@@H]4[C@H]5[C@@H]6CC/C(=N\OCC/C(N)=N/O)[C@H]5[C@@]3(CC[C@H]21)CC4(C(C)C)O6,64.1%
8,COc1cc(OC)c2ccc(=O)oc2c1,103%
9,NC(=S)NN=C1CCC(C2CCCCC2)CC1 (stereo not given),50.9% and 46.9%
10,Nc1nc(SCC2(CCl)COC2)c2[nH]cnc2n1,108%
11,O=[N+]([O-])c1ccc(C2CC(c3ccccc3)=Nc3ccccc3S2)cc1 (stereo not given),77.7%
12,COc1ccc2[nH]cc(-c3noc(C(=O)c4cn(C)c5ccc(F)cc45)n3)c2c1,102%
13,NC(N)=Nc1ccc(S(=O)(=O)O)cc1,114%
14,CCCCCN1C=C/C(=C\C(=O)N(C)c2ccc(Br)cc2)c2ccccc21,73.8%
15,COc1cc(C2CC(=O)c3ccccc3N2)cc(OC)c1OC (stereo not given),90.5%
16,CNC(=O)NCC1OC(n2cnc3c(NC(=O)Nc4ccccc4)ncnc32)C(O[Si](C)(C)C(C)(C)C)C1O[Si](C)(C)C(C)(C)C (stereo not given),35.8%
17,Nc1nc2ccccc2c2c1S(=O)(=O)c1ccc(Cl)cc1C2=O,10.8%
18,COc1ccc(NC(=O)n2nc(/C=C\c3ccc(O)c(OC)c3)cc2/C=C\c2ccc(O)c(OC)c2)cc1,34.7%
19,Cc1ccc(C(C)C)cc1C(=O)C[n+]1ccccc1,107%
20,CC(C)OP(=O)(O)c1ncc(-c2ccc(C(F)(F)F)cc2)c(NC2CCCCCC2)n1,28%
21,Cc1c(O)c(=O)ccn1-c1nc2ccccc2s1,103%
22,COc1cccc(CNc2c3ccccc3nc3ccccc23)c1OC,1.08% (active)

row,SMILES,growth
1,O=C(O)c1ccc(-n2cc(/C=N/Nc3ccccc3F)c(-c3ccc(O)cc3)n2)cc1,78.3%
2,COc1cccc(-c2nnc(N)o2)c1,90.3%
3,O=C1c2cccc3c([N+](=O)[O-])ccc(c23)C(=O)N1CCCCl,-62.2% [100 µM] (active)
4,O=C1/C(=C/c2ccc(OCCCOc3ccc(Cl)cc3)cc2)N=C2SCCCN12,61.2%
5,COc1cc2ncnc(Nc3ccc(S(=O)(=O)Nc4cc(C)on4)cc3)c2cc1OCCCN1CCN(c2ccc([N+](=O)[O-])cc2)CC1,115%
6,O=C1C(Cl)=C(Nc2ccccc2)C(=O)c2ccccc21,-77.8% (active)
7,CC(C)c1ccc(Cn2ccc3c4c(N)nc(NC5CC5)nc4ccc32)cc1,-76% (active)
8,COc1ccc(NC(=O)CSc2nc3ccccc3c(=O)n2-c2ccccc2C(F)(F)F)c(OC)c1OC,93.2%
9,COc1ccc(/C=C(/C(=O)N2CCNCC2)c2cc(OC)c(OC)c(OC)c2)cc1O,-4.45% (active)
10,FC(F)(F)c1cccc(-c2cn3c(ccc4ccccc43)n2)c1,104%
11,CCCC(=O)Oc1ccc(/C(=C(\C)c2ccccc2)c2ccc(OCCN(CC)CC)cc2)cc1,62.4%
12,C=CC(CC(c1ccccc1)(c1ccccc1)c1ccccc1)N(CC)CC (stereo not given),30.5%
13,CCOC(=O)c1cc(/C(=N\O)c2cc(OC)c(OC)c(OC)c2)n2c(C)cccc12,21.8%
14,COc1ccc(Cn2cc3c(c2-c2ccccc2)CC(C)(C)c2cnoc2-3)cc1,3.53% (active)
15,CCN(CC)CCCNCc1cc(-c2ccccc2)nc2ccccc12,91.5%
16,Cc1nn(-c2ccccc2)nc1C(=O)Nc1ccccc1C(=O)NCC1CC1,107% and 87.5%
17,COc1cc(-c2nc(-c3nnc(-c4ccc(F)c(Cl)c4)o3)c3ccccn23)cc(OC)c1OC,52.5%
18,O=S(=O)(Cc1ccccc1)c1ccccc1,102%
19,CONC1=Nc2cc(NC(N)=NCc3ccccc3)c(N(C)C3CCCCC3)cc2OC1,-23.4% (active)
